The source made the active and inactive calls.

For assay [1], the system named is PRMT1 (protein arginine N-methyltransferase 1). The assay is described as follows: PRMT1 binders on small-molecule microarrays, primary screen, biochemical, small-molecule microarray, 635 nm fluorescence (AID 1088).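 Further: binding of Prmt1 protein to compounds spotted on small-molecule microarray slides.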 The settings on record: small-molecule microarray binding, higher = more signal.
The nature of assay [2]: yeast growth modulation, basal conditions, primary screen, YJM789 clinical isolate, OD600, 24 h (AID 1089).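 Further: growth of clinical yeast isolate S. cerevisiae YJM 789 seeded 1000 cells per well; test concentration not given here.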 To be noted: S. cerevisiae YJM789 growth, higher = more signal, called active from +8 up or from −8 down.
A short description of assay [3]: fission yeast growth modulation, primary screen, strain 972, OD600, 24 h, no modulator (AID 1090).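 Further: basal condition with compound alone and no growth modifier present; test concentration not given here.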 To be noted: S. pombe 972 growth, higher = more signal, called active from +8 up or from −8 down.
Assay [4] can be described thus: S. cerevisiae growth modulation with rapamycin, primary screen, strain BY4716, OD600, 96 h (AID 1091). Further: test concentration not given here. The settings on record: higher = more signal, called active from +8 up or from −8 down.
Assay [5] addresses Torsin-1A-interacting protein 2 (Homo sapiens) (UniProt Q8NFQ8). The assay is described as follows: LULL1 binders on small-molecule microarray, primary screen, cell lysate, human LULL1 lysate, 635/667 nm fluorescence (AID 1092).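 Further: probe is lysate of COS7 cells overexpressing human LULL1; score merges per-feature 667 nm fluorescence with signal-to-noise.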 The settings on record: hLULL1 lysate binding, 635 nm fluorescence, higher = more signal.
Assay [6] can be described thus: E. coli growth modulation, two-sided OD650, primary screen, E. coli filamentation project, strain DRC41, 24 h (AID 1093).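 Further: MC1000 strain lacking acrAB efflux and sulA so SOS filamentation is blocked; test concentration not given here.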 To be noted: OD650, 24 h, higher = more signal, called active from +8 up or from −8 down.
Assay [7] can be described thus: small-molecule microarray binders of probe aLefty2, primary screen, biochemical, biotinylated probe, 635/667 nm fluorescence (AID 1094).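 Further: score merges spot fluorescence near 667 nm with spot signal-to-noise ratio.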 To be noted: higher = more signal.
Assay [8] relates to Noggin (protein binding on small-molecule microarray). The assay is described as follows: Noggin binders on small-molecule microarray, primary screen, biochemical, 635/667 nm fluorescence (AID 1095).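 Further: score merges 667 nm feature fluorescence with signal to noise over triplicate slides.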 The settings on record: 635 nm fluorescence, higher = more signal.
In assay [9] the target is Neurogenic locus notch homolog protein 3 (Homo sapiens) (UniProt Q9UM47). The assay is described as follows: NOTCH3 binders on small-molecule microarray, primary screen, biochemical, 635/667 nm fluorescence (AID 1096). To be noted: NOTCH3 binding, 635 nm fluorescence, higher = more signal.
Assay [10] is described as follows: small-molecule microarray binders of probe aEGFR, primary screen, biochemical, biotinylated probe, 635/667 nm fluorescence (AID 1097).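 Further: probe is a biotinylated anti-EGFR antibody binding compounds printed on slides; score combines fluorescence near 667 nm and signal to noise of each spot.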 To be noted: higher = more signal.
Assay [11] concerns Plasmodium falciparum Sir2 (PF13_0152, Sir2A). The assay is described as follows: pfSir2 binders on small-molecule microarrays, primary screen, biochemical, small-molecule microarray, 635 nm fluorescence (AID 1098).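 Further: score merges spot fluorescence intensity with its signal-to-noise ratio.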 To be noted: small-molecule microarray binding, fluorescence 635 nm; higher = more signal.
Assay [12] is described as follows: small-molecule microarray binders of probe aDKK1, primary screen, biochemical, biotinylated probe, 635/667 nm fluorescence (AID 1099).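 Further: score merges 667nm spot fluorescence with signal to noise across triplicate slides; reference of the scale not given here.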 To be noted: higher = more signal.
Assay [13] in a line: small-molecule microarray binders of probe aCHRDL2, primary screen, biochemical, biotinylated probe, 635/667 nm fluorescence (AID 1100). To be noted: higher = more signal.
The nature of assay [14]: splicing luciferase reporter signal modulators, primary screen, spliceosome inhibition project, cell-based, HEK293, splice +/- reporter (AID 1101).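 Further: HEK293 cells carrying a splicing-competent luciferase reporter gene; test concentration not given here.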 To be noted: luminescence, 24 h, higher = more signal, called active from +8 up or from −8 down. (In general: Reporter assays use an easily measured gene product as a stand-in for the process of interest.)
The target in assay [15] is Fibroblast growth factor 10 (Homo sapiens) (UniProt O15520). The assay is described as follows: FGF10 binders on small-molecule microarrays, primary screen, biochemical, small-molecule microarray, 635 nm fluorescence (AID 1102). To be noted: FGF10 binding, fluorescence 635 nm, higher = more signal.
Assay [16] relates to glycogen synthase kinase-3 (GSK3A per assay name; protocol says GSK3B). The assay is described as follows: GSK3 binders on small-molecule microarrays, primary screen, biochemical, small-molecule microarray, 635 nm fluorescence, GSK3A (AID 1103). Further: the record names both GSK3A and GSK3B. To be noted: small-molecule microarray binding, fluorescence 635 nm; higher = more signal.
Assay [17] concerns the target Epidermal growth factor receptor (Homo sapiens) (UniProt P00533). The assay is described as follows: EGFR binders on small-molecule microarrays, primary screen, biochemical, small-molecule microarray, 635 nm fluorescence (AID 1104).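 Further: score merges 667 nm emission intensity with spot signal to noise over triplicate slides.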 The settings on record: EGFR binding, higher = more signal.
The target in assay [18] is Follistatin-related protein 3 (Homo sapiens) (UniProt O95633). The assay is described as follows: FSTL3 binders on small-molecule microarrays, primary screen, biochemical, small-molecule microarray, 635 nm fluorescence (AID 1105).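 Further: score merges emission near 667 nm and signal to noise per printed spot across three slides.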 The settings on record: FSTL3 binding, higher = more signal.
In assay [19] the target is Dickkopf-related protein 1 (Homo sapiens) (UniProt O94907). The assay is described as follows: DKK1 binders on small-molecule microarrays, primary screen, biochemical, small-molecule microarray, 635 nm fluorescence scan (AID 1106).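 Further: score merges emission near 667 nm with signal to noise over three replicate slides.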 The settings on record: DKK1 binding, higher = more signal.
In assay [20] the test system is Inhibin beta A chain (activin A). The assay is described as follows: INHBA (activin A) binders on microarrays, primary screen, biochemical, small-molecule microarray, 635 nm fluorescence scan (AID 1107).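 Further: mouse activin A protein probed at 4.33 µg/mL on printed slides; score merges bound-protein fluorescence near 667 nm with spot signal-to-noise.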 To be noted: small-molecule microarray binding, higher = more signal.

Epidermal growth factor receptor (Homo sapiens), sequence (P00533 whole entry, looked up): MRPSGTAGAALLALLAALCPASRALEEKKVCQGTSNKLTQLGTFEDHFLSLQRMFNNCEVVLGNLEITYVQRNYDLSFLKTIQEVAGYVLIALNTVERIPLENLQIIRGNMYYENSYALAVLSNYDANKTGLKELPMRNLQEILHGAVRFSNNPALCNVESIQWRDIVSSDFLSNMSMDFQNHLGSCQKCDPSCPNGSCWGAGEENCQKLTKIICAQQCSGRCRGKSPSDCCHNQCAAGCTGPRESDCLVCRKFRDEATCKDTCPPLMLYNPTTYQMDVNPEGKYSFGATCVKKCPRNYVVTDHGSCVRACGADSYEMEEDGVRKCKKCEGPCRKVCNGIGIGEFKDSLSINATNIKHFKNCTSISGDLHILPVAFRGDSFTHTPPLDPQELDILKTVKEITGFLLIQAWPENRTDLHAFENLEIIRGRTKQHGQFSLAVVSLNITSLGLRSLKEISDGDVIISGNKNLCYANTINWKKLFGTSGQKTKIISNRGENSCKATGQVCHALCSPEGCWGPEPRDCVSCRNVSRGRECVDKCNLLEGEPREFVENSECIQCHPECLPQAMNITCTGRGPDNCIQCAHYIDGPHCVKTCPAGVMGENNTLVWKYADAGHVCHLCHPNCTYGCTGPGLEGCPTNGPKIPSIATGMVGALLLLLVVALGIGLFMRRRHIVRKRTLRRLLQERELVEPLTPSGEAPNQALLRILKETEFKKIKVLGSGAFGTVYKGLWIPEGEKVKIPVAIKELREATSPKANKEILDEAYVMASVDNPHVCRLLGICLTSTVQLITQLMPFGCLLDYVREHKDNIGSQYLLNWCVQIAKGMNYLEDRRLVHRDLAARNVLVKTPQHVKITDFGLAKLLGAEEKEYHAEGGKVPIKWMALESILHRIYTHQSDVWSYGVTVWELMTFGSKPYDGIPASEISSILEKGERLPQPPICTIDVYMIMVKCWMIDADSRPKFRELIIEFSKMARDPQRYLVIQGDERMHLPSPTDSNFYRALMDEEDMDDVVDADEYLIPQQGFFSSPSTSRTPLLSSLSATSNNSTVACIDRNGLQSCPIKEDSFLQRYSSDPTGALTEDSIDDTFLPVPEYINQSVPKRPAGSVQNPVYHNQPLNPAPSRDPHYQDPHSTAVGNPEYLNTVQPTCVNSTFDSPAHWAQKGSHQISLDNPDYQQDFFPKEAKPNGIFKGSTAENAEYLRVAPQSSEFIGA
Neurogenic locus notch homolog protein 3 (Homo sapiens), sequence (Q9UM47 whole entry, looked up): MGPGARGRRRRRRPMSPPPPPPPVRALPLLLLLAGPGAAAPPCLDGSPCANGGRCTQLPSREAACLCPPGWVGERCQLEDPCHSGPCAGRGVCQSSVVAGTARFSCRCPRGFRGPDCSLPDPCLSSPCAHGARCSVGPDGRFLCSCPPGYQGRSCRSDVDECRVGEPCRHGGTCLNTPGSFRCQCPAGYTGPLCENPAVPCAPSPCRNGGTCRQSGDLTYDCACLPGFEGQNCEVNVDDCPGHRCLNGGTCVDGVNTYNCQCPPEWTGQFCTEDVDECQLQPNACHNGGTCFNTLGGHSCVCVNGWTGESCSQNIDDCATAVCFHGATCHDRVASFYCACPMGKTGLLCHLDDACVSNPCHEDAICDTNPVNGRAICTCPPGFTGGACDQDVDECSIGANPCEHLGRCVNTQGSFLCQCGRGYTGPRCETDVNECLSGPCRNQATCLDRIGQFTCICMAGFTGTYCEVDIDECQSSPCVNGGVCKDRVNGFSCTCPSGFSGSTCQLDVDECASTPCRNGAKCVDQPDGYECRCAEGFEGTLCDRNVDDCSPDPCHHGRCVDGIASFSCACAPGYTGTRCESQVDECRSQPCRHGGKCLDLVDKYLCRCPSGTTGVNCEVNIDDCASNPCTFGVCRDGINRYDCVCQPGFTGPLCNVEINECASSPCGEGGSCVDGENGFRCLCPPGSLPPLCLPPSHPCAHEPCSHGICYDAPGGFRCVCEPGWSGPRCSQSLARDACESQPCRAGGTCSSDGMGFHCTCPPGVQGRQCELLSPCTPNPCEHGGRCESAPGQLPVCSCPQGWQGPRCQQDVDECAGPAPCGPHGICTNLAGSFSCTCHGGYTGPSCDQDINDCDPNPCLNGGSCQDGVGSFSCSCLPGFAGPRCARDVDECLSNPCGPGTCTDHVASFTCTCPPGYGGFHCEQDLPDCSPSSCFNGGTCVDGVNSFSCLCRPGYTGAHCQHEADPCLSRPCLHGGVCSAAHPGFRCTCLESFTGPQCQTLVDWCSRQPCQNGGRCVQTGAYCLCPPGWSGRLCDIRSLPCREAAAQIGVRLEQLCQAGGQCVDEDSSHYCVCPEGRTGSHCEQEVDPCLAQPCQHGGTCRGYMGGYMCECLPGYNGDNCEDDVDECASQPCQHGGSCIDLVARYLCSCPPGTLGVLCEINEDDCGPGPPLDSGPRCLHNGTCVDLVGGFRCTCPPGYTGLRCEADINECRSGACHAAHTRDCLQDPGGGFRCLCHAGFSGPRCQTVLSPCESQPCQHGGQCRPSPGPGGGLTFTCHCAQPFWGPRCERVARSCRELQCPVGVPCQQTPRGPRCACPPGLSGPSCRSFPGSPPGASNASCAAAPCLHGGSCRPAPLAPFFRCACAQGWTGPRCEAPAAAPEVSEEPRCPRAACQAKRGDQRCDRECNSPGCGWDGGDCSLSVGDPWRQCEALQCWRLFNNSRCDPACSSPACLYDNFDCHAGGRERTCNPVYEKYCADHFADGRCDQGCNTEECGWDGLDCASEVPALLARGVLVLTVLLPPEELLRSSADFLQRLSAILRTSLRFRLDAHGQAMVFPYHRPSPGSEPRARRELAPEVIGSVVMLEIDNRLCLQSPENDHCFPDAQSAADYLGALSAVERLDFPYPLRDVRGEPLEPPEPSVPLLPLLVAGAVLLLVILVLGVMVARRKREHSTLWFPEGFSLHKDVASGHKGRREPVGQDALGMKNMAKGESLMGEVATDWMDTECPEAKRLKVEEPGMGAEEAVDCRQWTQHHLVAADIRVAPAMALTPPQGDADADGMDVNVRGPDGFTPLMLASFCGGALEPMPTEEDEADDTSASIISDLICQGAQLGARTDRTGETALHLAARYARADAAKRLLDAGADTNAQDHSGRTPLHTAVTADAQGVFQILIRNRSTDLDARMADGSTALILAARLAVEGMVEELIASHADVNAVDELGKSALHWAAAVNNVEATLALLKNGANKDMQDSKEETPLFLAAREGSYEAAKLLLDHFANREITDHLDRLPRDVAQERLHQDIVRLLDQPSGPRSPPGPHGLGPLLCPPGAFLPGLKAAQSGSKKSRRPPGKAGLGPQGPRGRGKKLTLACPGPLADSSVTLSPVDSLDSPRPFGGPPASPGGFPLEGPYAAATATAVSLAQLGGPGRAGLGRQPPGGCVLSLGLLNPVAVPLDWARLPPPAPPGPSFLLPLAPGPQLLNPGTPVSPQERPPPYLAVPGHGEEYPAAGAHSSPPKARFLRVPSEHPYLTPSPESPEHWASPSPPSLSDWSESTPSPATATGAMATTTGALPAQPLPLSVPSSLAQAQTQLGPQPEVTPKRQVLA
Fibroblast growth factor 10 (Homo sapiens), sequence (O15520 whole entry, looked up): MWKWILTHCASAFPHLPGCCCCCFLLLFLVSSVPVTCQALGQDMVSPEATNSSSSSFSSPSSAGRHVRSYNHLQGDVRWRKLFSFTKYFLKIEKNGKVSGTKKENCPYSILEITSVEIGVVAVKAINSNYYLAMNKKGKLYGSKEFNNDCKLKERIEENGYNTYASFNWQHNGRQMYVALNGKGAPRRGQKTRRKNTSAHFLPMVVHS
Follistatin-related protein 3 (Homo sapiens), sequence (O95633 whole entry, looked up): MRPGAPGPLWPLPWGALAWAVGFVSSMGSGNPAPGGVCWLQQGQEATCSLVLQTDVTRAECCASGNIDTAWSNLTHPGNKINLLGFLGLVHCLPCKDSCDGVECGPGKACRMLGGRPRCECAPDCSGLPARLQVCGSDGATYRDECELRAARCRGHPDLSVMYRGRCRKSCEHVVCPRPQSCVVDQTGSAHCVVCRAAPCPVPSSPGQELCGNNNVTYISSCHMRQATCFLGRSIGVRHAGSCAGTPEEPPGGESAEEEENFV
Torsin-1A-interacting protein 2 (Homo sapiens), sequence (Q8NFQ8 whole entry, looked up): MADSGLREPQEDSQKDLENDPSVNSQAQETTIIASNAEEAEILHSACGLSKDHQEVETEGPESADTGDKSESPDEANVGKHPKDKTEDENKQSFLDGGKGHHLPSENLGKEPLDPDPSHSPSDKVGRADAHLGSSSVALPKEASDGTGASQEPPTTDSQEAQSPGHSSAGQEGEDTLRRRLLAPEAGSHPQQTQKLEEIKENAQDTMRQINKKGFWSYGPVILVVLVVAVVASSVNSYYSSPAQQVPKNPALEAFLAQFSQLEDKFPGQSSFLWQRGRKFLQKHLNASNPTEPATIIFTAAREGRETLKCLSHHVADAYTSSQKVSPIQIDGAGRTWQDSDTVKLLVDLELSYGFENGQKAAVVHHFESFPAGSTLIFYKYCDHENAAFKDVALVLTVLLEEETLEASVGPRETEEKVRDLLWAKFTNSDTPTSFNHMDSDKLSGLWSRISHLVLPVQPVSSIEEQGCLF
Dickkopf-related protein 1 (Homo sapiens), sequence (O94907 whole entry, looked up): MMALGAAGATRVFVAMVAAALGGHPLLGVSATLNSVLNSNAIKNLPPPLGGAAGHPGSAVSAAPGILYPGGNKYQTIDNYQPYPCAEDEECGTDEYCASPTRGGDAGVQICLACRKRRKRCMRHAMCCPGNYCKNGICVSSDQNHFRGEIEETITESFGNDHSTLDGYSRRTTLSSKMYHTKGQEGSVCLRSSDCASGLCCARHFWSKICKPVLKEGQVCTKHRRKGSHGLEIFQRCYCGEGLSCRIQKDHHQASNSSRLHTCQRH

Take `C=CC[C@@H]1C=C[C@H](ON=C(C)CCN2CCc3nc(-c4ccccc4)c(-c4ccccc4)cc3C2)[C@@H](CO)O1`: the composite z-score in [1] is 1.55; in assay [5] it was 1.53; in assay [7] it was -0.152; in [8], 0.631; in assay [9], 0.858; in assay [10], -0.0332. Moreover, the composite z-score in assay [11] is 0.775; in assay [12] it was -0.243; in [13] it was -0.574; in [15] it was 0.524; in assay [16] it was 0.702; in assay [17], 0.359. The composite z-score in assay [18] amounted to 0.808; in assay [19] it was 0.627; in assay [20], 1.07. Moreover, the z-score in [2] was -0.67 (inactive); in assay [3], -4.53 (inactive); in assay [4], -3.82 (inactive); in assay [6] it was 1.42 (inactive); in assay [14], 0.0139 (inactive).

In the case of `COC(=O)CC=C[C@H](C)[C@@H](OCc1cccc(Br)c1)[C@@H](C)[C@H](OC)C1CCCCC1`, the composite z-score in [1] was -0.0514; in assay [5], -0.412; in assay [7] it was -0.166; in [8], 0.32; in [9], -1; in [10] it was -0.237. For the same molecule, the composite z-score in [11] was 0.242; in [12], -0.462; in [13], -0.233; in assay [15] it was -0.0117; in assay [16], -1.16; in assay [17], 0.153. The figures for the composite z-score in assay [18], in assay [19] and in assay [20] were -0.449, 0.515 and 1.34, respectively. The z-score in [2] was 0.738 (inactive); in assay [3] it was -1.28 (inactive); in assay [4], 0.99 (inactive); in assay [6] it was 0.276 (inactive); in [14], -0.256 (inactive).

In the case of `O=C1C2=CC[C@H]3C(=O)N(c4cccc(Oc5ccccc5)c4)C(=O)[C@H]3[C@H]2[C@H](O)[C@@H]2O[C@H]12`, the composite z-score in assay [1] was 0.435; in assay [5] it was -0.122; in [7], -0.139; in assay [8] it was 0.744; in assay [9] it was 0.92; in assay [10] it was -0.0219. Besides, the composite z-score in assay [11] was 0.237; in assay [12], -0.372; in assay [13], -0.37; in assay [15], 0.635; in assay [16], 0.393; in assay [17] it was 0.299. Further, the composite z-score in [18] was 0.666; in [19], 0.655; in assay [20] it was -0.0639. The z-score was 0.135 (inactive) in [2]; -0.974 (inactive) in assay [3]; -0.147 (inactive) in [4]; -0.425 (inactive) in [6]; 14.7 (active) in [14].

`COC(=O)C1=C(C)N(Cc2ccccc2)[C@]23O[C@](C(=O)OC)(C(=O)N2[C@@H]1c1ccccc1)C(C(=O)OC)=C3C(=O)OC`: the composite z-score in [1] was 1.36; in assay [5] it was 1.31; in [7] it was -0.0228; in [8], 0.551; in assay [9], 1.12; in [10] it was 0.0478. In addition, the composite z-score was 1.16 in assay [11]; -0.389 in [12]; -0.562 in [13]; 1.24 in assay [15]; 1.06 in assay [16]; 0.7 in [17]. The composite z-score was found to be 0.84 in [18], 0.757 in assay [19] and 0.226 in [20]. For the same molecule, the z-score in assay [2] is -1.68 (inactive); in assay [3], -2.66 (inactive); in [4], -1.85 (inactive); in assay [6], 0.521 (inactive); in assay [14] it was -2.35 (inactive).

As to `CO[C@H]1COC(=O)CCC[C@@H](C)[C@H](OC)COC(=O)[C@@H](C)NC(=O)CC=C[C@@H]1C`, the composite z-score was 1.4 in assay [1]; -1.7 in assay [5]; -0.145 in assay [7]; 1.27 in assay [8]; 0.571 in assay [9]; 0.0115 in assay [10]. The composite z-score in assay [11] was 1.69; in assay [12], -0.502; in assay [13] it was -1.14; in [15], 0.313; in assay [16] it was 0.97; in assay [17], 1.2. Besides, the composite z-score in assay [18] was found to be 0.938; in assay [19], 1.57; in assay [20], 1.21. For the same molecule, the z-score was -0.994 (inactive) in assay [2]; -1.11 (inactive) in assay [3]; 0.0722 (inactive) in assay [4]; -0.597 (inactive) in assay [6]; -1.15 (inactive) in [14].

These data come from PubChem BioAssay.
